TbPYK inhibitor = T. brucei pyruvate kinase inhibition; Q57TT1; TbPYK enzyme, Kinase-Glo Plus ATP luminescence, 45 min; Potency, µM (highest dose often 76.8 µM), without a hit: at the highest dose activity, negative = inhibition, usual class: inhibitors; hit rate 0.12% among 410,000; AID 624173; further: potency means the concentration at half of the fitted maximal effect; on the % scale 0 is the no-effect control and ±100 the full control effect; nearly all actives have a fitted effect of over 50% in size
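In this concentration-response screen, enzyme-free wells defined baseline while DMSO plates tracked drift. Each reaction combined TbPYK, substrate, compound and 130 uM ADP for 45 min at room temperature. Kinase-Glo Plus luminescence gave the signal.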
Shiga inhibitor = inhibitors of Shiga toxin in Vero cells; Vero cells, Shiga toxin protein synthesis inhibition reporter; inhibition, % at 38.7 µM; AID 2315; hit rate 9.2% among 290,000; in the data active means inhibition mostly above about 28%, no sharp cut-off; inactive means mostly below about 43%; further: 0% is about no effect
CHX counter = counter-screen hit for Shiga toxin inhibitors, cycloheximide | cell reporter, cycloheximide protein synthesis inhibition counterscreen | hit rate 12% among 300,000 | max response, %; in the data active means max response mostly above about 13%, no sharp cut-off; inactive means mostly below about 14%; further: read at 38.3 µM for the half of the compounds with a filed dose; 0% is about no effect
LmPK inhibitor = inhibitors of Leishmania mexicana pyruvate kinase | Q27686 | purified LmPK, Kinase-Glo ATP luminescence, 1 h | Potency, µM (doses to about 57.5 µM), for inactives: top-dose activity change, negative = inhibition, usual class: inhibitors | hit rate 0.37% among 290,000 | AID 1721; further: potency means the concentration at half of the fitted maximal effect; on the % scale 0 is the no-effect control and ±100 the full control effect
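Kinase-Glo luminescence read after 1 h RT reaction of 0.1 nM LmPK with 0.5 mM PEP and 0.1 mM ADP. Activity scaled between uninhibited and enzyme-free controls.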
FBPA Giardia inh = Giardia lamblia aldolase inhibition | purified Giardia FBPA | Potency, µM (titrated, usually from 59.6 µM), without a hit: top-dose activity, negative = inhibition, most hits filed as inhibitors | hit rate 0.71% among 290,000 | AID 2451; further: potency means the concentration at half of the fitted maximal effect; on the % scale 0 is the no-effect control and ±100 the full control effect; nearly all actives have a fitted effect of over 55% in size
Target sequence (A8B2U2 whole entry, looked up): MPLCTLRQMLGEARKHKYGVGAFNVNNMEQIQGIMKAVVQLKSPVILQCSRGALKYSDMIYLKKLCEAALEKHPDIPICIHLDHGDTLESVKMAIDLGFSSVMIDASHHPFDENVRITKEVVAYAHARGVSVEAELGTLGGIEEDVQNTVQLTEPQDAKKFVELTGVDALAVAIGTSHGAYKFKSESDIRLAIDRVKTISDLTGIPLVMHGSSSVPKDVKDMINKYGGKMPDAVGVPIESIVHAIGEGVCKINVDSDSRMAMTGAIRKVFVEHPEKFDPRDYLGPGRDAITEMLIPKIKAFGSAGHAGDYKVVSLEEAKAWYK
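40 nM FBPA preincubated 10 min at RT with compound (up to 57.5 uM final), then substrate plus GAPDH/TPI/NAD/arsenate coupling and diaphorase/resazurin added. Fluorescence read after 20 min at RT, 525/598 nm.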
Sm TGR block = blocks Schistosoma mansoni thioredoxin glutathione reductase; Potency, µM (doses to about 114 µM), inactives show top-dose activity change, negative = inhibition, hits mostly inhibitors; purified TGR, DTNB reduction, TNB absorbance 405 nm; hit rate 3% among 360,000; Q962Y6; further: potency means the concentration at half of the fitted maximal effect; on the % scale 0 is the no-effect control and ±100 the full control effect; nearly all actives have a fitted effect of over 60% in size
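First, TGR (20 nM dispensed) and NADPH were mixed with compound. Second, a 15 min room-temperature incubation followed. Third, further NADPH and then DTNB were added to start the reaction. Finally, TNB absorbance was monitored kinetically.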
* = called active by the depositor; ? = inconclusive; · = no result shown; [ ] = dose if it differs, or a comment. Only a selection was taken, and hits are over-represented in it overall. Unless noted, the call rests on the fitted dose curve; in most records, active means well fitted curve in the direction sought with a large enough effect; inconclusive means small, poorly fitted or top-dose-only effect, or another doubt; inactive means no such curve, though single readings can be large; an effect the other way counts as inactive or inconclusive.

SMILES	TbPYK inhibitor	Shiga inhibitor	CHX counter	LmPK inhibitor	FBPA Giardia inh	Sm TGR block
COc1cccc(NC(=O)CSc2nc(N)cc(N)n2)c1	-2.9%	9.7	0.7	-4.3%	2.5%	-2.4%
COC(=O)[C@@]1(Cc2ccccc2)[C@H]2c3cc(C(=O)N(C)C)n(CCF)c3C[C@H]2CN1C(=O)c1ccccc1	·	·	·	·	-2.9%	·
Cc1cc(-c2ccc(N=Nc3ccc4c(S(=O)(=O)O)cc(S(=O)(=O)O)c(N)c4c3O)c(C)c2)ccc1N=Nc1ccc2c(S(=O)(=O)O)cc(S(=O)(=O)O)c(N)c2c1O	?	·	·	·	22.3µM*	·
O=C(NCCC1=CCCCC1)c1cc(COc2ccc(F)cc2Cl)on1	-5.7%	15.2	-1.9	-3.8%	·	0.0%
COc1ccc(NC(=O)c2ccc3nccnc3c2)cc1	-1.9%	87.8*	37.1*	-2.9%	-13.2%	-2.0%
CCc1cccc(CC)c1NC(=O)C1CCN(C(=O)c2ccco2)CC1	1.5%	7.8	-6.3	-3.7%	2.1%	-2.6%
CCC1Sc2ccc(S(=O)(=O)CCC(=O)NCc3ccc(C)o3)cc2NC1=O (configuration not stated)	-13.1%	3.1	4.8	-2.1%	-10.4%	28.2µM*
CC1CCCC(NC(=O)CSc2nncs2)C1C (configuration not stated)	9.6%	·	·	·	·	6.8%
CCOc1cccc2sc(NN)nc12	-11.8%	-13.2	0.9	?	-22.8%	-0.5%
Nn1c(Nc2ccccc2)nc2sc3c(c2c1=O)CCC3	-8.6%	85.6*	26.1*	2.1%	-9.6%	-3.0%
COC(=O)c1sc2nc3c(cc2c1N)CCCC3	1.2%	99.2*	39.2*	-26.3%	-13.3%	5.3%[57.1 µM]
COC(=O)c1ccc(NC(=O)C2CCCCC2C(=O)O)cc1 (configuration not stated)	-0.3%	-4.4	1.2	-2.9%	10.0%	5.8%
C/C(=N\Nc1nc(-c2ccc(C)cc2)nc2ccccc12)c1ccc([N+](=O)[O-])cc1	·	11.3	7.9	-0.3%	-2.8%	-0.2%
Cc1cc2c(N)cccc2nn1	-11.0%	-23.8	0.6	?	?	25.1µM*
COc1ccc2[nH]c(=O)c(CN(Cc3ccccc3OC)Cc3nnnn3CC3CCCO3)cc2c1 (configuration not stated)	0.6%	-31.3	-2.7	6.3%	-25.0%	-15.0%
CC(=O)Nc1c(C)nn(-c2ccc([N+](=O)[O-])cc2)c1C	4.4%	-5.4	-2.5	-2.5%	-3.3%	-33.4%
O=C(CN1C(=O)NC2(CCCCC2)C1=O)N1CCN(c2ncccn2)CC1	1.6%	·	·	·	·	9.2%
O=C(O)c1ccc2c(c1)C1C=CCC1C(c1ccncc1)N2 (configuration not stated)	-14.6%	-6.1	-3.7	6.1%	?	22.4µM*
CCCCCCNC(=O)N[C@@H](Cc1ccc(O)cc1)C(=O)NCCC[C@H]1CN2C(=NC[C@H]2C)N1CC1CCC1	-3.5%	39.6*	10.8	0.6%	4.4%	?
COc1ccc(Br)c(OC)c1C(=O)NC(=O)Nc1nc(C)cc(C)n1	-5.0%	-9.9	-3.0	9.8%	19.9µM*	0.3%
Cc1c(C(=O)OC(C)C)[nH]c2c1C(=O)CCC2	3.9%	19.0	12.0	-0.3%	0.2%	-1.4%
CCOC(=O)Cc1ccc(-c2ccccc2)cc1	-5.9%	·	·	·	·	·
Cc1cc(/C=N/NC(=O)c2ccccn2)c(C)n1-c1cccc([N+](=O)[O-])c1	-1.4%	89.8*	50.4*	-4.5%	-21.5%	-0.8%
CCc1ccc2nc3n[nH]c(N)c3cc2c1	-4.0%	75.2*	44.5*	-14.7%	0.0%	9.7%
S=C(NCCc1ccccc1)Nc1ncccn1	-7.3%	·	·	·	·	·
SMILES	TbPYK inhibitor	Shiga inhibitor	CHX counter	LmPK inhibitor	FBPA Giardia inh	Sm TGR block
O=C(O)CSc1nc2sc3c(c2c(=O)n1Cc1ccccc1)CCCCC3	1.8%	39.9*	26.4*	3.3%	2.4%	7.1%
C/C(=N\NC(=O)c1ccc(-c2ccccc2)cc1)c1ccco1	-4.6%	41.9	16.3	-1.6%	-0.6%	-3.7%
N#CCCS(=O)(=O)c1nnnn1-c1ccccc1	·	6.0	18.9*	-2.6%	8.6%	7.08µM*
Cc1ccc(Oc2ccc(Cl)cc2N)cc1	-0.6%	99.7*	37.9*	-2.4%	-12.7%	8.4%
CCCCn1c(Cc2ccccc2)n[nH]c1=S	11.2µM*	14.9	-5.7	?	20.8%	1.1%
Cc1ccc(-c2nnc(-c3cccc4ccccc34)o2)cc1	-5.1%	·	·	·	·	·

Bioassay records deposited in PubChem by National Center for Advancing Translational Sciences (NCATS).
